21 compounds from PubChem BioAssay (EPA / NIEHS) can be followed below.

Common to all, as to conditions: mRNA level, 48 h; actives raise or lower the signal
Read-out in test [1]: growth arrest and DNA damage 45 (GADD45A), GADD45A (gene 1647)
Briefly: LTEA_HepaRG_GADD45A: Life Technologies and Expression Analysis (LTEA) Assay for growth arrest and DNA damage 45 (GADD45A) using HepaRG (AID 2283458). A digest of the protocol:
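GADD45A expression was measured by TaqMan qRT-PCR against three housekeeping genes (ACTB, GAPDH, POLR2A) after 48 h treatment of HepaRG cells. Eight-point half-log series up to 100 uM in 0.5% DMSO, run in duplicate.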

Read-out in test [2]: Forkhead box O3 (FOXO3), FOXO3 (gene 2309)
Briefly: LTEA_HepaRG_FOXO3: Life Technologies and Expression Analysis (LTEA) Assay for Forkhead box O3 (FOXO3) using HepaRG (AID 2283459). A digest of the protocol:
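Gene-expression endpoint: FOXO3 transcript level by qRT-PCR in HepaRG cultures treated 48 h with chemicals up to 100 uM (half-log, 0.5% DMSO vehicle).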

Read-out in test [3]: ABC Transporter (ABCB1), ABCB1 (gene 5243)
Briefly: LTEA_HepaRG_ABCB1: Life Technologies and Expression Analysis (LTEA) Assay for ABC Transporter (ABCB1) using HepaRG (AID 2283460). A digest of the protocol: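 Human liver HepaRG line treated 48 h with up to 100 uM compound (eight half-log points, 0.5% DMSO); ABCB1 mRNA change fitted bidirectionally against DMSO controls.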

Read-out in test [4]: growth arrest and DNA damage 45 (GADD45B), GADD45B (gene 4616)
Briefly: LTEA_HepaRG_GADD45B: Life Technologies and Expression Analysis (LTEA) Assay for growth arrest and DNA damage 45 (GADD45B) using HepaRG (AID 2283461). A digest of the protocol: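 Differentiated HepaRG cells, plated 48 h then switched to serum-free induction medium, were exposed 48 h in duplicate to eight half-log concentrations from 100 uM in 0.5% DMSO; mRNA quantified by qRT-PCR, normalized to ACTB/GAPDH/POLR2A, bidirectional fit versus DMSO.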

Read-out in test [5]: ABC Transporter (ABCC3), ABCC3 (gene 8714)
Briefly: LTEA_HepaRG_ABCC3: Life Technologies and Expression Analysis (LTEA) Assay for ABC Transporter (ABCC3) using HepaRG (AID 2283462). A digest of the protocol:
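HepaRG cells in serum-free induction medium were exposed for 48 h in duplicate to 8-point half-log concentrations topping at 100 uM in 0.5% DMSO. ABCC3 mRNA was measured by qRT-PCR normalized to ACTB, GAPDH and POLR2A, with bidirectional fitting versus DMSO.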

Read-out in test [6]: ABC Transporter (ABCB11), ABCB11 (gene 8647)
Briefly: LTEA_HepaRG_ABCB11: Life Technologies and Expression Analysis (LTEA) Assay for ABC Transporter (ABCB11) using HepaRG (AID 2283463). A digest of the protocol: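 Using HepaRG cultures held in 0.5% DMSO, chemicals were tested at half-log dilutions from 100 uM for 48 h. Induction or suppression of ABCB11 mRNA, normalized to ACTB, GAPDH and POLR2A, was fitted bidirectionally against vehicle.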

Read-out in test [7]: ABC Transporter (ABCC2), ABCC2 (gene 1244)
As to the kind of experiment: LTEA_HepaRG_ABCC2: Life Technologies and Expression Analysis (LTEA) Assay for ABC Transporter (ABCC2) using HepaRG (AID 2283464). A digest of the protocol: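 HepaRG cells were plated 48 h, switched to serum-free induction medium, then exposed in duplicate for 48 h to 8 concentrations (top 100 uM, half-log steps, 0.5% DMSO). ABCC2 mRNA was measured by qRT-PCR normalized to ACTB/GAPDH/POLR2A; bidirectional fitting versus DMSO.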

Read-out in test [8]: Broad substrate specificity ATP-binding cassette transporter ABCG2 (Homo sapiens) (UniProt Q9UNQ0)
As to the kind of experiment: LTEA_HepaRG_ABCG2: Life Technologies and Expression Analysis (LTEA) Assay for ABC Transporter (ABCG2) using HepaRG (AID 2283465). A digest of the protocol:
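Gene expression of ABCG2 in HepaRG liver cells is quantified by qRT-PCR following 48 h exposure across an eight-point series topping at 100 uM. Values come from bidirectional fitting relative to DMSO vehicle.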

Read-out in test [9]: ATP-citrate lyase (ACLY), ACLY (gene 47)
As to the kind of experiment: LTEA_HepaRG_ACLY: Life Technologies and Expression Analysis (LTEA) Assay for ATP-citrate lyase (ACLY) using HepaRG (AID 2283466). A digest of the protocol: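 ACLY expression changes in human HepaRG liver cells are quantified by qRT-PCR after 48 h exposure to test chemicals (maximum 100 uM, half-log steps). Values are fitted in both directions relative to 0.5% DMSO vehicle.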

Read-out in test [10]: Peroxisomal acyl-coenzyme A oxidase 1 (ACOX1) gene, ACOX1 (gene 51)
As to the kind of experiment: LTEA_HepaRG_ACOX1: Life Technologies and Expression Analysis (LTEA) Assay for Peroxisomal acyl-coenzyme A oxidase 1 (ACOX1) gene using HepaRG (AID 2283467). A digest of the protocol: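 Human HepaRG hepatic cultures, 48 h treatment with test chemicals up to 100 uM. ACOX1 expression read by qRT-PCR relative to 0.5% DMSO vehicle.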

Calls of active or inactive are those of the source. Rule for the calls: active = hit-call score of the fitted dose curve at least 0.9, where 1 is the maximum; inactive = score below 0.9.

Sequence of Broad substrate specificity ATP-binding cassette transporter ABCG2 (Homo sapiens) (Q9UNQ0 whole entry, looked up): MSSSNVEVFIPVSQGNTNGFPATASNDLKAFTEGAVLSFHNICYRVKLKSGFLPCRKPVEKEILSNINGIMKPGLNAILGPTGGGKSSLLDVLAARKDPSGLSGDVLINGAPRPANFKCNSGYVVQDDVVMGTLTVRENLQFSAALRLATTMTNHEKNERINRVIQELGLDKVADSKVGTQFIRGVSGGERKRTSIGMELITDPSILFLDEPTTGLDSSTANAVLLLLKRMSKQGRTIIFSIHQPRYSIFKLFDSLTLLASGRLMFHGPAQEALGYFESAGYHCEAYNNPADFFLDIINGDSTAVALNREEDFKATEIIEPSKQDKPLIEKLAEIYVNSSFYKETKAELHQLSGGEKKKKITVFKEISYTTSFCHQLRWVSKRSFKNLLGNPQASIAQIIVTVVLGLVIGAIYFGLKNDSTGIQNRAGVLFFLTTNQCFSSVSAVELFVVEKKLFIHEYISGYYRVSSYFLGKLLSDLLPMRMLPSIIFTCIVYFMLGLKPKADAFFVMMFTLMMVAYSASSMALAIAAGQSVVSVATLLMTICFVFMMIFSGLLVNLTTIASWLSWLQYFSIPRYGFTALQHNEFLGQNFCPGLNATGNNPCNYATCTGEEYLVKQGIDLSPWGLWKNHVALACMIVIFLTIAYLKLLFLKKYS

Regarding `CCCCCCC(C=O)=Cc1ccccc1`, the result in [1], in test [2], in test [3], in [4], in [5] and in test [6] was inactive. The outcome in test [7], in test [8], in [9] and in test [10] was inactive.

As for `O=[Si]=O`, the outcome in test [1], in test [2], in test [3], in test [4], in test [5] and in test [6] was inactive. The call in [7], in test [8], in [9] and in test [10] was inactive.

Take `Nc1nc(Cl)nc2c1ncn2[C@H]1C[C@H](O)[C@@H](CO)O1`: the half-maximal activity concentration (AC50) (usually the concentration at which the activity in the assay is half-maximal) in test [1] was 0.263 µM (active); in test [2], 2.18 µM (active); in [3], 1.39 µM (active); in [4] it was 0.447 µM (active); in test [5], 0.987 µM (active); in test [6], 0.593 µM (active). Besides, the concentration at half-maximal activity (AC50) in [7] was 1.12 µM (active); in test [10], 4.13 µM (active). Also, the result in test [8] and in test [9] was inactive.

Consider `C#CC(O)C(CC)CCCC` (stereo not drawn), for which the call in test [1], in test [2], in test [3], in test [4], in test [5] and in test [6] was inactive. Also, the compound was called inactive in test [7], in test [8], in [9] and in [10].

Turning to `CN(C)CCCN1c2ccccc2Sc2ccc(Cl)cc21`, the outcome in test [1], in test [2], in test [3], in [5], in test [8] and in test [9] was inactive. The half-maximal activity concentration (AC50) in test [4] is 89.7 µM (active); in test [6] it was 24.7 µM (active); in [7], 89.6 µM (active).

Regarding `NC=O`, the compound was called inactive in [1], in [2], in test [3], in [4], in test [5] and in test [6]. In addition, the compound was classed as inactive in [7], in test [8], in [9] and in test [10].

For `CC(COCC(C)OC(=O)c1ccccc1)OC(=O)c1ccccc1` (stereo not drawn), the result in test [1], in test [2], in test [3], in test [4], in [5] and in [6] was inactive. The compound was classed as inactive in test [7], in test [8] and in test [9].

For `CCCCc1nc2cccnc2n1Cc1ccc(-c2ccccc2-c2nnn[nH]2)cc1`, the compound was called inactive in [1], in [2], in [4], in [5], in test [9] and in [10]. Moreover, the AC50 in [3] is 50 µM (active); in test [6], 89.8 µM (active); in test [7], 50 µM (active); in test [8] it was 27.1 µM (active).

Consider `CO[C@@H]1COCC[C@@H]1N[C@@H]1CC[C@@](C(=O)N2CCc3ncc(C(F)(F)F)cc3C2)(C(C)C)C1`, for which the call in test [1], in test [2], in test [3], in test [4], in [5] and in [6] was inactive. Further, the result in test [7], in test [8], in [9] and in test [10] was inactive.

Take `CC(=O)O`: the call in [1], in test [2], in [3], in [4], in test [5] and in test [6] was inactive. The compound was classed as inactive in test [7], in test [8], in [9] and in test [10].

For the compound `CC1(C)C(=O)NC(=O)N1CO`, the compound was classed as inactive in [1], in test [2], in test [3], in test [4], in test [5] and in test [6]. Moreover, the compound was classed as inactive in test [7], in [8], in [9] and in test [10].

Regarding `CCCCCCCC(=O)OC`, the compound was classed as inactive in test [1], in test [2], in test [3], in test [4], in test [5] and in [6]. Besides, the compound was called inactive in test [7], in test [8], in test [9] and in [10].

As for `Nc1nc(=S)c2[nH]cnc2[nH]1`, the compound was classed as inactive in [1], in test [2] and in test [4]. For the same compound, the AC50 in [3] was 10.3 µM (active); in [5], 13.9 µM (active); in test [6], 7.88 µM (active); in test [7], 21.1 µM (active); in test [8] it was 8.31 µM (active); in [9], 10.2 µM (active). In test [10], the AC50 was 12.2 µM (active).

For the compound `N[C@@H](Cc1c[nH]c2ccccc12)C(=O)O`, the result in test [1], in test [2], in test [3], in [4], in test [5] and in [6] was inactive. The result in test [7], in test [8], in test [9] and in test [10] was inactive.

For `C/C=C/C=C/C(=O)O`, the AC50 in test [1] was 0.246 µM (active). Also, the outcome in [2], in test [3], in test [4], in [5], in test [6] and in test [7] was inactive. For the same compound, the compound was called inactive in test [8], in [9] and in [10].

Turning to `CC(C)COC(=O)CCCCC(=O)OCC(C)C`, the outcome in test [1], in test [2], in [3], in test [4], in [5] and in [6] was inactive. For the same compound, the result in test [7], in test [8], in [9] and in test [10] was inactive.

Consider `CCCCCCCCCCCCCCCCO`, for which the call in [1], in [2], in test [3], in test [4], in test [5] and in test [6] was inactive. Further, the compound was classed as inactive in test [7], in test [8], in test [9] and in test [10].

Consider `c1ccc2occc2c1`, for which the compound was classed as inactive in test [1], in test [2], in test [3], in [4], in [5] and in test [6]. For the same compound, the call in test [7], in test [8], in test [9] and in test [10] was inactive.

As for `O=C1CCCCC1`, the concentration at half-maximal activity (AC50) in test [1] was 0.0727 µM (active). Also, the outcome in test [2], in [3], in test [4], in test [5], in [6] and in test [7] was inactive. Also, the outcome in test [8], in [9] and in test [10] was inactive.

As to `CCCCOC(=O)CCCCC(=O)OCCCC`, the result in test [1], in [2], in [3], in test [4], in test [5] and in test [6] was inactive. Moreover, the call in test [7], in [8], in test [9] and in [10] was inactive.

Take `O=NO`: the outcome in test [1], in [2], in test [3], in test [4], in test [5] and in test [6] was inactive. Moreover, the compound was classed as inactive in test [7], in [8], in test [9] and in test [10].
